The panel holds about 83,000 compounds, 20% with a hit somewhere; the sample as a whole holds those more often.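 Each cell line was grown in a 96-well plate and treated with one concentration of compound for 48 hours. Values below 10 were considered active.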 Values without a mark were called inactive. Active and inactive are the calls of the source.

Common to all, as to assay: NCI-60 one-dose screen, 48 h (100 = growth as untreated, 0 = no growth, -100 = all killed)
Holding throughout (conditions): 10 µM

The subject of test [1] is HCT-15 colon.
In test [2] the test system is HT29 colon.
Test [3] has as its system SNB-19 CNS.
Test [4] deals with U251 CNS.
The subject of test [5] is PC-3 prostate.
Test [6] deals with SK-MEL-5 melanoma.
Test [7] relates to UACC-62 melanoma.
The test system of test [8] is LOX IMVI melanoma.
The test system of test [9] is SK-MEL-28 melanoma.
Test [10] relates to SK-MEL-2 melanoma.
In test [11] the test system is EKVX NSCLC.
Test [12] deals with SN12C renal.
The test system of test [13] is UO-31 renal.
In test [14] the test system is TK-10 renal.
Test [15] deals with ACHN renal.
The test system of test [16] is A498 renal.
The test system of test [17] is CCRF-CEM leukemia.
In test [18] the test system is MOLT-4 leukemia.
The subject of test [19] is CAKI-1 renal.

Turning to `CN1C(=O)N(C)C2SC(N/N=C/C=C/c3ccccc3)=NC21` (stereo not given), the growth in [1] was 37.2%; in test [2] it was 73.2%; in test [3] it was 72.5%; in test [4], 79.2%; in [5], 75.5%; in test [6] it was 57.9%. Moreover, the growth in test [7] is 41.7%; in [8] it was 68.1%; in test [9] it was 69.5%; in [10], 81.9%; in test [11], 86.6%; in test [12], 85.6%. Moreover, the growth in [13] was 58.4%; in test [14] it was 99.6%; in test [15], 92.7%; in test [16] it was 81.5%; in test [17], 47.5%; in test [18] it was 46.7%.
As for `COc1cccc2nc(Nc3cccc(NC(=O)c4ccc(CN5CCCN(C)CC5)c(C(F)(F)F)c4)c3)ccc12`, the growth in test [1] is -100% (active); in [2] it was -72% (active); in [3], -99.3% (active); in test [4], -55.6% (active); in test [5] it was -69.8% (active); in [6], -96.9% (active). For the same molecule, the growth in test [7] is -74.1% (active); in test [8], -98.8% (active); in test [9], -100% (active); in test [10], -87.4% (active); in test [11], -98.9% (active); in test [12] it was -79.9% (active). The growth is -97.2% (active) in [13]; -89.4% (active) in test [14]; -100% (active) in test [15]; -100% (active) in [19]; -91% (active) in test [16]; -54.3% (active) in test [17]. Also, the growth in [18] was -42.8% (active).
Turning to `CN1CCc2c(sc3ncnc(N/N=C/c4cn(-c5ccccc5)nc4-c4ccc(Cl)cc4)c23)C1`, the growth is 7.13% (active) in test [1]; 5.95% (active) in test [2]; 34.3% in [3]; 18.2% in [4]; 55.2% in [5]; 30.7% in test [6]. The growth in test [7] is 9.22% (active); in test [8] it was -65.7% (active); in test [9] it was 45%; in test [10], 36.3%; in test [11], 19.8%; in test [12] it was 24.9%. The growth in test [13] is 15.4%; in test [14] it was 49.9%; in test [15], 21.7%; in test [19], 23.8%; in [16], 94.1%; in [17], 11.4%. Besides, in test [18], the growth is 18.2%.
For the molecule `COC(=O)CC1CC1C1Cc2c(nc(N(C)S(C)(=O)=O)nc2C(C)C)-c2ccc(F)cc21` (stereo not given), the growth in test [1] was 58.7%; in test [2], 66.9%; in test [3], 91.2%; in [4], 84.9%; in [5], 33.9%; in test [6], 57.2%. The growth in test [7] was 56.5%; in test [8] it was 79.1%; in test [9], 104%; in test [10], 80.9%; in test [11], 87%; in [12] it was 94.9%. Moreover, the growth in [13] was 71.5%; in test [14] it was 114%; in test [15], 86.6%; in [19], 52.1%; in test [16], 117%; in test [17], 61.5%. Further, the growth in test [18] is 38.6%.
As to `Cc1ccc(-c2nc(Nc3ccc(S(N)(=O)=O)cc3)c3ccccc3n2)cc1`, the growth in [1] is 1.3% (active); in test [2] it was 14.6%; in test [3], 60.6%; in test [4], 49.7%; in test [5], 39.5%; in test [6], 74.4%. Moreover, the growth is 78.5% in [7]; -71.5% (active) in [8]; 75.8% in test [9]; 99.9% in test [10]; 65.9% in test [11]; 68.7% in test [12]. The growth was 54.5% in test [13]; 104% in test [14]; 42.8% in test [15]; 36.5% in test [19]; 61.3% in test [16]; 25.7% in [17]. Besides, in [18], the growth is 11.2%.
`CC(=O)c1ccc(Nc2nc(SC(C)C)nc(-c3ccccc3)c2C#N)cc1`: the growth in test [1] is 48.7%; in [2] it was 48.1%; in [3], -20% (active); in test [4], 10.2%; in test [5] it was 71.9%; in test [6], 38.1%. For the same molecule, the growth was 77.9% in [7]; 0.768% (active) in [8]; 31.3% in [9]; 111% in [10]; 39.7% in [11]; 10.9% in [12]. The growth in test [13] is -53.6% (active); in test [14] it was 6.61% (active); in [15], -56.9% (active); in test [19], 8.35% (active); in test [16] it was 94.7%; in [17] it was 97.5%. Besides, the growth in [18] was 82.9%.
As for `COc1ccc(-c2nc(Nc3ccccc3S(N)(=O)=O)c3ccccc3n2)cc1`, the growth in test [1] was 28.1%; in test [2] it was 8.94% (active); in [3], 57.7%; in [4] it was 3.82% (active); in [5], 55.6%; in [6], 61.3%. In addition, the growth was 56.5% in [7]; -79.9% (active) in test [8]; 76.7% in test [9]; 110% in test [10]; 65% in [11]; 26.3% in [12]. Further, the growth in test [13] is 29.2%; in test [14], 67.4%; in test [15], 15.3%; in [19] it was 7.47% (active); in test [16], 92%; in test [17], 64.1%. Also, the growth in test [18] is 21.1%.
Consider `CN1CCN(c2ccc(Nc3nc(NCCCNC(=O)c4ccccc4)c4sccc4n3)cc2)CC1`, for which the growth in [1] is 12.3%; in [2], 14.6%; in [3], 95.5%; in test [4] it was 22.8%; in test [5], 56.8%; in test [6], 64.9%. Also, the growth is 84.6% in test [7]; 16% in test [8]; 73.3% in [9]; 114% in test [10]; 89.9% in test [11]; 84.4% in [12]. In addition, the growth in [13] is 74.9%; in [14], 117%; in test [15], 60.1%; in test [19], 72.5%; in test [16] it was 141%; in [17], 25.2%.

(Values after PubChem BioAssay (NCI).)
